Assay results reported in PubChem BioAssay (NCATS).
Records with an inconclusive call do not appear. Activity calls are given as the source filed them. Unless noted, calls come from the whole dose curve; as a rule, active = well fitted curve in the direction sought with a large enough effect; inconclusive = small, poorly fitted or top-dose-only effect, or another doubt; inactive = no such curve, though single readings can be large; an effect the other way counts as inactive or inconclusive.

Legend:
[1] = target: DNA polymerase III PolC-type (Bacillus subtilis (strain 168)) (UniProt P13267); assay: qHTS Validation Assay for the Inhibitors of DNA Replication in Gram-Positive Bacteria (AID 485295);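 note: reconstituted holoenzyme with PolC plus beta clamp SSB and primase; PicoGreen fluorescence of double-stranded DNA made on primed circular M13 template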
Summary of the method: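 First, compound is mixed with the reconstituted replication complex and held at room temperature. Next, circular single-stranded M13Gori with nucleotides starts synthesis. Finally, PicoGreen in EDTA halts the reaction and stains double-stranded product for fluorescence reading.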

[2] = target: Tumor susceptibility gene 101 protein (Homo sapiens) (UniProt Q99816); assay: qHTS Validation Assay for Iinhibitors of HIV-1 Budding by Blocking the Interaction of PTAP/TSG101 (AID 485342; calls by dose curve)
Summary of the method: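 Binding of a FITC-tagged PTAP-motif peptide (50 nM) to the Tsg101 binding domain (10 uM) is monitored by fluorescence polarization. Compounds are pin-delivered before peptide addition, and incubation runs 20 min at room temperature.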

[3] = target: Beta-2 adrenergic receptor (Homo sapiens) (UniProt P07550); assay: qHTS validation assay of beta-arrestin-biased ligands of beta2-adrenergic receptor (AID 485366)
Summary of the method: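 Agonist activity is measured as luciferase luminescence downstream of beta-arrestin recruitment to recombinant beta2-AR in Tango cells. Exposure lasts 18 hr at 37 degrees C, and curves are categorized by r2, response size and activity.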

[4] = target: ATP-dependent 6-phosphofructokinase (Trypanosoma brucei brucei) (UniProt O15648); assay: qHTS Validation Assay to Find Inhibitors of T. brucei phosphofructokinase (AID 485368); conditions: T. brucei PFK enzyme assay, qHTS 7-point titration; at 57.5 µM (top of the series)
Summary of the method: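 Inhibition derived from concentration-response curves of luminescence, ranked by r2, response size and curve class; the underlying reaction used 1.25 nM PFK, 0.1 mM ATP and 0.5 mM F6P, 45 min, room temperature.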

[5] = target: Thioredoxin reductase 1, cytoplasmic (Rattus norvegicus) (UniProt O89049); assay: qHTS Assay for Substrates of Mammalian Selenoprotein Thioredoxin Reductase 1 (TrxR1) (AID 488772);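 note: a drop in NADPH fluorescence below the no-compound background marks a TrxR1 substrate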
Summary of the method: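 In this dual-purpose format, potential substrates are identified from the first fluorescence read after selenite addition, not from the 8-minute delta. Rat enzyme is preincubated with NADPH and then with compound at ~22 deg C.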

[6] = target: Thioredoxin reductase 1, cytoplasmic (Rattus norvegicus) (UniProt O89049); assay: qHTS Assay for Inhibitors of Mammalian Selenoprotein Thioredoxin Reductase 1 (TrxR1) (AID 488773);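 note: drop in NADPH fluorescence over an 8 min run after selenite addition; nearly all actives have a fitted effect of over 40% in size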
Summary of the method: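 Inhibition is scored from the loss of NADPH fluorescence between first and last reads of an 8-min kinetic run. Selenite (400 uM) was the substrate, added after 15 min compound preincubation at room temperature.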

[7] = target: Flap endonuclease 1 (Homo sapiens) (UniProt P39748); assay: qHTS Validation Assay for the Inhibitors of Human Flap endonuclease 1 (FEN1) (AID 488816)
Summary of the method: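 Steps: add FEN1 (10 nM reagent) or buffer only; pin compounds; hold 15 min at room temperature; start with substrate, 50 nM final; read at 0 and 15 min; correct, normalize and fit a four-parameter Hill curve.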

[8] = target: M-phase phosphoprotein 8 (Homo sapiens) (UniProt Q99549); assay: qHTS Validation Assay for Inhibitors for MPP8 Chromodomain Interactions with Methylated Histone Tails (AID 488949);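 note: 50 nM MPP8 with 50 nM peptide preformed then compounds added for 30 min; AlphaScreen signal from MPP8 chromodomain bound to biotinylated H3K9me3 peptide; top concentration of the series differs between compounds; nearly all actives have a fitted effect of over 55% in size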
Summary of the method: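 50 nM MPP8 + 50 nM b-H3K9me3 peptide, PBS pH 7.4/0.01% Tween-20, 30 min RT; + cpd 30 min RT; + AlphaScreen donor/Ni-chelate acceptor beads 10 ug/mL final, 30 min dark; luminescence read.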

[9] = target: Methanococcus maripaludis chaperonin (MmCpn) (UniProt Q6LX38); assay: High-Throughput Screening for Modulators of Cytosolic Chaperonin Activity: MmCpn Primary Screen (AID 488978);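 note: 50 nM MmCpn enzyme hydrolysing 30 µM ATP at 37 °C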
Summary of the method: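 Steps: chaperonin 50 nM final; add compound, 5 min RT; start with ATP, 30 uM final; hold 10 min at 37C; add ADP Transcreener HTRF reagent, 5 min; read ex 320, em 590 and 665 nm.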

[10] = target: Transient receptor potential cation channel subfamily V member 1 (Homo sapiens) (UniProt Q8NER1); assay: HTS Assay for Compounds that Act as Enhancers of the Vanilloid Receptor 1 (AID 488979)
Summary of the method: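 TRPV1-expressing cells loaded with Fluo-8 calcium dye; compounds added and calcium influx read kinetically for 3 min (agonist phase), then capsaicin at EC20 added and read 2 min more for enhancement. Fluorescence ex 480/em 520 nm.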

Measured: outcome

Chain of M-phase phosphoprotein 8 (Homo sapiens) (Q99549 whole entry, looked up): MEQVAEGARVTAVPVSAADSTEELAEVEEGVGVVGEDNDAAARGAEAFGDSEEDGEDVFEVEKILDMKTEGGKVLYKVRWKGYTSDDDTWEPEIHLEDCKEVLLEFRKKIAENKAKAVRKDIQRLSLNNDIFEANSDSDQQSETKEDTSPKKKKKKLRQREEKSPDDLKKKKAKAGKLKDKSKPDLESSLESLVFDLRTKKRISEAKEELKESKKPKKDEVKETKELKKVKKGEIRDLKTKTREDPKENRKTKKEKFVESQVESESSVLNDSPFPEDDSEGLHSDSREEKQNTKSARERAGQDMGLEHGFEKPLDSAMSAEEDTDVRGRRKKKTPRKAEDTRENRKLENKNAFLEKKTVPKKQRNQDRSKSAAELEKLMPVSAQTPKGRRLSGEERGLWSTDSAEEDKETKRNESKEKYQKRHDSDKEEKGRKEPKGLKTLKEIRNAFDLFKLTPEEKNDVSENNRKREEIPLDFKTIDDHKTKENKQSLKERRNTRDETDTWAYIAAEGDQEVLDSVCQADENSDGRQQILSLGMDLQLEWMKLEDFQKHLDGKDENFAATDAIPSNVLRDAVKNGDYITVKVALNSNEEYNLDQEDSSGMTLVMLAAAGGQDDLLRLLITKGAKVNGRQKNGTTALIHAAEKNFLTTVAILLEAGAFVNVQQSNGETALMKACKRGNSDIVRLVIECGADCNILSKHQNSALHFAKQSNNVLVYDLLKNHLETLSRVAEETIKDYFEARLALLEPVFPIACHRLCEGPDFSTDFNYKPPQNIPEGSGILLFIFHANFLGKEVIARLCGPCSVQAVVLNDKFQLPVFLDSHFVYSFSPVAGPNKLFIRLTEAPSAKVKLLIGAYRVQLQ
Chain of Transient receptor potential cation channel subfamily V member 1 (Homo sapiens) (Q8NER1 whole entry, looked up): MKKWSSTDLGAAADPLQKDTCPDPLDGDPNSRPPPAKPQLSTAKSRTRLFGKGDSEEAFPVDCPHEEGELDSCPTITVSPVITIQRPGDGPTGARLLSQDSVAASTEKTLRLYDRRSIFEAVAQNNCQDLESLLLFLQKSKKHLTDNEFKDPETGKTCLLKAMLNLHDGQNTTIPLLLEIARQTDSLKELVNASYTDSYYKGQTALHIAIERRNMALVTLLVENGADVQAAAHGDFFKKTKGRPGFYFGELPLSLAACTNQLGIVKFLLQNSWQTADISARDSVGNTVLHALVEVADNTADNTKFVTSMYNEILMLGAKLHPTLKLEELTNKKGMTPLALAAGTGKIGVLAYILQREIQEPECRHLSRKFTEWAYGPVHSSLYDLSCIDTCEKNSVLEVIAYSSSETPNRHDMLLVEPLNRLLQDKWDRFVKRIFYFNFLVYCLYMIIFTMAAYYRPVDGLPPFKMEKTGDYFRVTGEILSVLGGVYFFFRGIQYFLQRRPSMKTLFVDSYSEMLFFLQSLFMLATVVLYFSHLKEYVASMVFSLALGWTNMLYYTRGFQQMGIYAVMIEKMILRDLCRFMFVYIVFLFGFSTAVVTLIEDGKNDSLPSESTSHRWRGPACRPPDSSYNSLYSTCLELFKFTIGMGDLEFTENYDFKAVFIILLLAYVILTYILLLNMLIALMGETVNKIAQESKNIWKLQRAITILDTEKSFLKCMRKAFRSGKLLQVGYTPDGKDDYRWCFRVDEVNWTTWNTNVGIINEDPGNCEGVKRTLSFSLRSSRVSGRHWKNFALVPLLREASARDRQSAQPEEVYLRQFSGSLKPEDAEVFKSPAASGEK
Chain of Thioredoxin reductase 1, cytoplasmic (Rattus norvegicus) (O89049 whole entry, looked up): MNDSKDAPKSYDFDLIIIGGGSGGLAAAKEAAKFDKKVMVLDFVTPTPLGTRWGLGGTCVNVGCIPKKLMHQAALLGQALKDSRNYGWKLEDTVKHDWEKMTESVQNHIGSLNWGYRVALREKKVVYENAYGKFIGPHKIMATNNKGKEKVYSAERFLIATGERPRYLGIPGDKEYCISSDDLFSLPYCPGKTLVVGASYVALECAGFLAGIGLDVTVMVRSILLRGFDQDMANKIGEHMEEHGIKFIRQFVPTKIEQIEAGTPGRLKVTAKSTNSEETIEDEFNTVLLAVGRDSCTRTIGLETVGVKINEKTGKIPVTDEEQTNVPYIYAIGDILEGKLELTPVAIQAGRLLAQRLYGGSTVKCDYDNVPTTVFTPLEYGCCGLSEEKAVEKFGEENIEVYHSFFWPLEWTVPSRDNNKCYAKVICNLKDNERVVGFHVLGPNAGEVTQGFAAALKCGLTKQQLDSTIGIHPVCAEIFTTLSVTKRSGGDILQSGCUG
Chain of Beta-2 adrenergic receptor (Homo sapiens) (P07550 whole entry, looked up): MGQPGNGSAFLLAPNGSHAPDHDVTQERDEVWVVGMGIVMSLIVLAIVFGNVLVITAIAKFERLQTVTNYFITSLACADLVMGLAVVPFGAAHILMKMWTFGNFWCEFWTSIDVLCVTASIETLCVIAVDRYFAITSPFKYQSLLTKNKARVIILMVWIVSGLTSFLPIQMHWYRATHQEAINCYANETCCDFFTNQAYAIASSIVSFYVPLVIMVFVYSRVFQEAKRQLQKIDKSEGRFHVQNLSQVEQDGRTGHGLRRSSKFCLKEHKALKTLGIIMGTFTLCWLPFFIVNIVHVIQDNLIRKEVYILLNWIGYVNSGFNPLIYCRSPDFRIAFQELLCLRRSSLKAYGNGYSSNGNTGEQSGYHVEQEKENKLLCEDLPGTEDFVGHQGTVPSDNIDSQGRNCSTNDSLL
Chain of Flap endonuclease 1 (Homo sapiens) (P39748 whole entry, looked up): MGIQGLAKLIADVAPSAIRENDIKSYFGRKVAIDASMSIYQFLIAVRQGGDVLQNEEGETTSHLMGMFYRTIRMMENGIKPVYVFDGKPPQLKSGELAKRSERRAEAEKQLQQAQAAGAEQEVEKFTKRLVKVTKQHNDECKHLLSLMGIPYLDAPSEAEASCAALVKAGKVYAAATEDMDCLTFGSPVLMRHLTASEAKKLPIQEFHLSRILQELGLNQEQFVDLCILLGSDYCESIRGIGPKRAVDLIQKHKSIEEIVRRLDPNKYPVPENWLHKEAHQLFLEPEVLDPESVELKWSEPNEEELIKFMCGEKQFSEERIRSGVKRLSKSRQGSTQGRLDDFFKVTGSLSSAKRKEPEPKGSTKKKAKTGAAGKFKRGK
Chain of Tumor susceptibility gene 101 protein (Homo sapiens) (Q99816 whole entry, looked up, the tested form may be a part): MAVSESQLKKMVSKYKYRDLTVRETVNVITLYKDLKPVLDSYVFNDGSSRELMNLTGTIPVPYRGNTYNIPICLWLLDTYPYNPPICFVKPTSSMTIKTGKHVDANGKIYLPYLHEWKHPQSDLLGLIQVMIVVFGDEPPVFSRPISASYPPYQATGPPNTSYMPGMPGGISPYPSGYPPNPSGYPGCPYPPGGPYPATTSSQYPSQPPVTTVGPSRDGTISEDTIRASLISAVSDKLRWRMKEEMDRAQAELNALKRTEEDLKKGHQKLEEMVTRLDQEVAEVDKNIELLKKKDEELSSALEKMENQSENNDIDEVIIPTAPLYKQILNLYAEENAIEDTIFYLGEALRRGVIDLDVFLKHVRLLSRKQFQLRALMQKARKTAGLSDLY
Chain of ATP-dependent 6-phosphofructokinase (Trypanosoma brucei brucei) (O15648 whole entry, looked up): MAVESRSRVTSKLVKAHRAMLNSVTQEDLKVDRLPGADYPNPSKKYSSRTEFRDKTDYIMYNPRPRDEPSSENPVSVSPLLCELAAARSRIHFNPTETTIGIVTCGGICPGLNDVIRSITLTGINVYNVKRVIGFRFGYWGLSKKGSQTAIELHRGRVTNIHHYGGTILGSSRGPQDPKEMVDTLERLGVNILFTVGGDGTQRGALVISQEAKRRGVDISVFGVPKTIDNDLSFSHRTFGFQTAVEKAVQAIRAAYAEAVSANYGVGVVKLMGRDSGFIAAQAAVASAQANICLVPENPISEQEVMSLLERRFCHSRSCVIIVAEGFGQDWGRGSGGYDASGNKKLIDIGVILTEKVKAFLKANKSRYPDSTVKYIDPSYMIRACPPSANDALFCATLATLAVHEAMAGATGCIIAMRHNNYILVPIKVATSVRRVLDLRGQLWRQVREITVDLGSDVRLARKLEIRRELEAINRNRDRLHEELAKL
Chain of Methanococcus maripaludis chaperonin (MmCpn) (Q6LX38 1-543): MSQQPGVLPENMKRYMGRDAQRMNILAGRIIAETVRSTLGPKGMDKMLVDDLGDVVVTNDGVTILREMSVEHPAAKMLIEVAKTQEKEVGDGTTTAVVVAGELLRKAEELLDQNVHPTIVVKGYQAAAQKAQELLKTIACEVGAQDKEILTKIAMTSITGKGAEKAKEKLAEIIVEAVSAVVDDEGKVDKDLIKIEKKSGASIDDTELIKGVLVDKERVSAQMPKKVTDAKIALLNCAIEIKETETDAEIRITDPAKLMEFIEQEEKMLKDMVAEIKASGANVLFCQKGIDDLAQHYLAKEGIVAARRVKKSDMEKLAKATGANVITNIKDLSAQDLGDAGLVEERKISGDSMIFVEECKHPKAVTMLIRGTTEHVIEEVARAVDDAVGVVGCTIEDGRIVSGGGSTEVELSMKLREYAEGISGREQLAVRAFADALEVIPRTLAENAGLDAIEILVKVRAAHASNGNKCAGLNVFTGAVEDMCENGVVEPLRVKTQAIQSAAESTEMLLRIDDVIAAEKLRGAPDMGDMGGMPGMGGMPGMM

CN1Cc2c(N)cccc2C(c2ccccc2)C1 (configuration not stated)
inactive: [1] | [2] | [3] | [4] | [5] | [6] | [7] | [8] | [9] | [10]

CC[N+](C)(C)Cc1ccccc1Br
inactive: [8] | [10]
